{
  "source": "PubChem BioAssay (Tox21)",
  "note": "Values joined by “and” are separate entries in the source; they are usually repeats but may differ in a detail not shown here. Equal entries are not always repeated. Results filed as inconclusive are left out. A call without a number means that no potency is given here. A number with no mark means an inactive call. Active and inactive are the calls of the source. Unless noted, the call rests on the fitted dose curve; in most records, active means well fitted cell-killing curve with a large enough effect in the repeat runs; inconclusive means weak or mixed curves, or effect the other way; inactive means no such curve, though single readings can be large or run the other way.",
  "data": [
    {"biological_target": "Thyrotropin receptor (Homo sapiens) (UniProt P16473)", "sequence (P16473 whole entry, looked up)": "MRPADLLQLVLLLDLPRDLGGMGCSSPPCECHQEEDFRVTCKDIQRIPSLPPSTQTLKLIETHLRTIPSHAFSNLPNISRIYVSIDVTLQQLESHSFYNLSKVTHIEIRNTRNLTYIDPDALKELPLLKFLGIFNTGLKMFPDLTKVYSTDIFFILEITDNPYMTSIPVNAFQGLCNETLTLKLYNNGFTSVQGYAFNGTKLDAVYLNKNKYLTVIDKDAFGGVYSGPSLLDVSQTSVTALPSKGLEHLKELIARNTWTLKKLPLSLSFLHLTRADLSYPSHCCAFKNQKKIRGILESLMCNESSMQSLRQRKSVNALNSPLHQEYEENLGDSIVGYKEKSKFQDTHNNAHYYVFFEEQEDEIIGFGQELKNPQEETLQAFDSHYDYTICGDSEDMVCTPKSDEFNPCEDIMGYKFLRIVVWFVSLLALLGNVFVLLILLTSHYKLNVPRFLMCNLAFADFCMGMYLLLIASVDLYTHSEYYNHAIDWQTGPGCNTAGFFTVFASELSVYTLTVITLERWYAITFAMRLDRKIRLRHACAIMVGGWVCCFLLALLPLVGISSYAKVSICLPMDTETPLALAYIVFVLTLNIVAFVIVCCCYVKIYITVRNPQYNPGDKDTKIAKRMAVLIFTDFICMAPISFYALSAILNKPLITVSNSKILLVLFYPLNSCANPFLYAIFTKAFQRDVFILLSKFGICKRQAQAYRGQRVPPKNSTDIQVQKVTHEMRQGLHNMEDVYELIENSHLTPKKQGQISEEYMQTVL", "assay": "qHTS assay to identify small molecule antagonists of the thyroid stimulating hormone receptor (TSHR) signaling pathway (AID 1259385; calls by dose curve; further: nearly all actives have a fitted effect of over 20% in size)", "settings": "TSHR-HEK293 cAMP HTRF, TSH-stimulated antagonist mode; series mostly up to 92.4 µM; activity change, negative = inhibition: at the top concentration", "how_it_was_run": "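TSHR-HEK293 cells were plated and held 18 h at 37C/5% CO2, then given compound plus Ro20-1724 and stimulated with TSH at 1.5 ng/mL final. After 30 min at room temperature, cAMP was detected with cAMP-d2/anti-cAMP-cryptate (1 h) by fluorescence.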", "values": [
      {"compound": "CN(C)c1cccc(O)c1", "activity change, negative = inhibition": "-6.41%"},
      {"compound": "CS(=O)(=O)Nc1ccc([N+](=O)[O-])cc1Oc1ccccc1", "outcome": "inactive"},
      {"compound": "CCCCCCCCC", "outcome": "inactive"},
      {"compound": "OC1CCCC1", "outcome": "inactive"},
      {"compound": "NS(=O)(=O)c1cc2c(cc1Cl)NC=NS2(=O)=O", "outcome": "inactive"},
      {"compound": "Nc1c(S(=O)(=O)O)cc(Br)c2c1C(=O)c1ccccc1C2=O", "activity change, negative = inhibition": "-6.5% [at 42.5 µM]"},
      {"compound": "OCCOCCOCCOCCO", "outcome": "inactive"},
      {"compound": "CC(C)(N=C=O)c1cccc(C(C)(C)N=C=O)c1", "activity change, negative = inhibition": "4.15%"},
      {"compound": "CCC(C)C=O", "note": "(stereo unspecified)", "activity change, negative = inhibition": "0.377%"},
      {"compound": "CCOC(=O)/C=C\\C(=O)OCC", "outcome": "inactive"},
      {"compound": "C=C(C)C(=O)OCCC[Si](OC)(OC)OC", "outcome": "inactive"},
      {"compound": "CC(C)(C)C1CCC(O)CC1", "note": "(stereo unspecified)", "activity change, negative = inhibition": "-5.5%"},
      {"compound": "ClC1=C(Cl)C(Cl)(Cl)C(Cl)=C1Cl", "outcome": "inactive"},
      {"compound": "Cc1cc(=O)[nH]c(C(C)C)n1", "outcome": "inactive"},
      {"compound": "CCCCCC/C=C/CCCCCCCC(=O)O", "outcome": "inactive"},
      {"compound": "Cc1ccc(N)c(S(=O)(=O)O)c1", "outcome": "inactive"},
      {"compound": "CC1Cc2ccccc2N1NC(=O)c1ccc(Cl)c(S(N)(=O)=O)c1", "note": "(stereo unspecified)", "outcome": "inactive"},
      {"compound": "CC1(C)CC(N=C=O)CC(C)(CN=C=O)C1", "note": "(stereo unspecified)", "outcome": "inactive"},
      {"compound": "CC(C)Cc1ccccc1", "outcome": "inactive"},
      {"compound": "Cc1ccc(C)c(C)c1", "outcome": "inactive"},
      {"compound": "CCCCCCC(C)(C)S", "outcome": "inactive"},
      {"compound": "Oc1ccc(OCc2ccccc2)cc1", "activity change, negative = inhibition": "-3.07% [at 42.5 µM]"},
      {"compound": "O=S(=O)(O)c1cc(S(=O)(=O)O)c2c(N=Nc3ccccc3)c(O)ccc2c1", "activity change, negative = inhibition": "4.38%"},
      {"compound": "O=C1O[C@H](CO)[C@@H](O)[C@H](O)[C@H]1O", "outcome": "inactive"},
      {"compound": "C[C@@H]1O[C@@H](OC[C@H]2O[C@@H](Oc3c(-c4ccc(O)c(O)c4)oc4cc(O)cc(O)c4c3=O)[C@H](O)[C@@H](O)[C@@H]2O)[C@H](O)[C@H](O)[C@H]1O", "activity change, negative = inhibition": "-2.26% [at 42.5 µM]"},
      {"compound": "O=S(=O)(O)CCS", "outcome": "inactive"},
      {"compound": "O=C(Oc1ccccc1)c1ccc(O)cc1", "outcome": "inactive"},
      {"compound": "CC1=CC[C@H]2C[C@@H]1C2(C)C", "outcome": "inactive"},
      {"compound": "O=[N+]([O-])c1cccc(Cl)c1", "outcome": "inactive"},
      {"compound": "O=C(O)c1cc(-c2ccccc2)nc2ccccc12", "outcome": "inactive"},
      {"compound": "C=C(C)C(=O)OCCCCCCCCCCCC", "outcome": "inactive"},
      {"compound": "CNC[C@H](O)[C@@H](O)[C@H](O)[C@H](O)CO", "activity change, negative = inhibition": "2.59% [at 42.5 µM]"},
      {"compound": "CCCCCCCCCC(=O)O", "outcome": "inactive"},
      {"compound": "CCCCC(CC)COC(C)=O", "note": "(stereo unspecified)", "outcome": "inactive"},
      {"compound": "O=[N+]([O-])C(CO)(CO)CO", "outcome": "inactive"},
      {"compound": "CC1=C(/C=C/C(C)=C/C=C/C(C)=C/CO)C(C)(C)CCC1", "outcome": "inactive"},
      {"compound": "C=C(C#N)C(=O)OCC", "outcome": "inactive"},
      {"compound": "CC(C)(CO)COC(=O)C(C)(C)CO", "outcome": "inactive"}
    ]},
    {"tested_on": "not listed separately", "assay": "qHTS assay to identify small molecule agonists of the estrogen receptor alpha (ER-alpha) signaling pathway in the presence of an antagonist - cell viability counter screen (AID 1259386);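 further: cells exposed to compounds for 22 h at 37 °C before the viability read; nearly all actives have a fitted effect of over 30% in size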; further: potency means the concentration at half of the fitted maximal effect", "settings": "VM7Luc4E2 viability, CellTiter-Fluor fluorescence, 22 h; series mostly up to 92.4 µM; activity change, negative = cytotoxicity: at the top concentration", "how_it_was_run": "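VM7Luc4E2, stripped-serum pre-culture 5 d; 24hr plating; +ICI-182,780 10.0nM final; cpds 15 conc, 22hr, 37C/5% CO2; CellTiter-Fluor added at 21hr, fluorescence 1hr later.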", "values": [
      {"compound": "CN(C)c1cccc(O)c1", "Potency": "inactive"},
      {"compound": "CS(=O)(=O)Nc1ccc([N+](=O)[O-])cc1Oc1ccccc1", "Potency": "48.6 µM (active) and 26.6 µM (active)"},
      {"compound": "CCCCCCCCC", "Potency": "inactive"},
      {"compound": "OC1CCCC1", "Potency": "inactive"},
      {"compound": "NS(=O)(=O)c1cc2c(cc1Cl)NC=NS2(=O)=O", "Potency": "inactive"},
      {"compound": "Nc1c(S(=O)(=O)O)cc(Br)c2c1C(=O)c1ccccc1C2=O", "Potency": "30.6 µM (active)"},
      {"compound": "OCCOCCOCCOCCO", "Potency": "inactive"},
      {"compound": "CC(C)(N=C=O)c1cccc(C(C)(C)N=C=O)c1", "Potency": "inactive"},
      {"compound": "CCC(C)C=O", "note": "(stereo unspecified)", "Potency": "inactive"},
      {"compound": "CCOC(=O)/C=C\\C(=O)OCC", "Potency": "inactive"},
      {"compound": "C=C(C)C(=O)OCCC[Si](OC)(OC)OC", "Potency": "inactive"},
      {"compound": "CC(C)(C)C1CCC(O)CC1", "note": "(stereo unspecified)", "Potency": "inactive"},
      {"compound": "ClC1=C(Cl)C(Cl)(Cl)C(Cl)=C1Cl", "Potency": "inactive"},
      {"compound": "Cc1cc(=O)[nH]c(C(C)C)n1", "Potency": "inactive"},
      {"compound": "CCCCCC/C=C/CCCCCCCC(=O)O", "Potency": "inactive"},
      {"compound": "Cc1ccc(N)c(S(=O)(=O)O)c1", "Potency": "inactive"},
      {"compound": "CC1Cc2ccccc2N1NC(=O)c1ccc(Cl)c(S(N)(=O)=O)c1", "note": "(stereo unspecified)", "Potency": "inactive"},
      {"compound": "CC1(C)CC(N=C=O)CC(C)(CN=C=O)C1", "note": "(stereo unspecified)", "Potency": "inactive"},
      {"compound": "CC(C)Cc1ccccc1", "Potency": "inactive"},
      {"compound": "Cc1ccc(C)c(C)c1", "Potency": "inactive"},
      {"compound": "CCCCCCC(C)(C)S", "Potency": "inactive"},
      {"compound": "Oc1ccc(OCc2ccccc2)cc1", "Potency": "inactive"},
      {"compound": "O=S(=O)(O)c1cc(S(=O)(=O)O)c2c(N=Nc3ccccc3)c(O)ccc2c1", "Potency": "61.4 µM (active) and 27.3 µM (active)"},
      {"compound": "O=C1O[C@H](CO)[C@@H](O)[C@H](O)[C@H]1O", "Potency": "inactive"},
      {"compound": "C[C@@H]1O[C@@H](OC[C@H]2O[C@@H](Oc3c(-c4ccc(O)c(O)c4)oc4cc(O)cc(O)c4c3=O)[C@H](O)[C@@H](O)[C@@H]2O)[C@H](O)[C@H](O)[C@H]1O", "Potency": "54.9 µM (active)"},
      {"compound": "O=S(=O)(O)CCS", "Potency": "inactive"},
      {"compound": "O=C(Oc1ccccc1)c1ccc(O)cc1", "Potency": "inactive"},
      {"compound": "CC1=CC[C@H]2C[C@@H]1C2(C)C", "Potency": "inactive"},
      {"compound": "O=[N+]([O-])c1cccc(Cl)c1", "Potency": "inactive"},
      {"compound": "O=C(O)c1cc(-c2ccccc2)nc2ccccc12", "Potency": "inactive"},
      {"compound": "C=C(C)C(=O)OCCCCCCCCCCCC", "Potency": "inactive"},
      {"compound": "CNC[C@H](O)[C@@H](O)[C@H](O)[C@H](O)CO", "Potency": "inactive"},
      {"compound": "CCCCCCCCCC(=O)O", "Potency": "inactive"},
      {"compound": "CCCCC(CC)COC(C)=O", "note": "(stereo unspecified)", "Potency": "inactive"},
      {"compound": "O=[N+]([O-])C(CO)(CO)CO", "Potency": "inactive"},
      {"compound": "CC1=C(/C=C/C(C)=C/C=C/C(C)=C/CO)C(C)(C)CCC1", "Potency": "inactive"},
      {"compound": "C=C(C#N)C(=O)OCC", "Potency": "inactive"},
      {"compound": "CC(C)(CO)COC(=O)C(C)(C)CO", "Potency": "inactive"}
    ]}
  ]
}
